Experiment [1] can be described thus: Drug repurposing screens with cells derived from glioblastoma tumor samples (AID 1345199). Further: nearly all actives have a fitted effect of over 40% in size. To be noted: GBM patient neurospheres viability, ATP luminescence, 48 h. In outline:
(§1)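 Four patient lines of CD133+ GBM neurospheres were screened at several concentrations; hits were retested in those lines plus three slower-growing GBM lines, using 48-hour treatment and ATP-based viability.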

For another experiment, the system named is astro (control astrocytes). The experiment is described as above. To be noted: viability, ATP luminescence, 48 h; series mostly up to 45.9 µM. Put shortly:
as §1

Setting [2] is: at 45.9 µM (top of the series), tumour line B.
[3] abbreviates: at 45.9 µM (top of the series), tumour line D.
Where [4] appears, read: at 46 µM (top of the series), tumour line A.
The mark [5] stands for this setting: at 46.1 µM (top of the series), tumour line C.
Where [6] appears, read: at 20 µM (top of the series), tumour line C.
[7] abbreviates: at 21.2 µM (top of the series), tumour line B.
Where [8] appears, read: at 21.2 µM (top of the series), tumour line D.

Results filed as inconclusive are left out. A number with no mark means an inactive call. Calls of active or inactive are those of the source. The call rests on the fitted dose curve; in most records, active means well fitted inhibition curve with a large enough effect; inconclusive means small, poorly fitted or top-dose-only effect; inactive means flat fitted curve, though single readings scatter. Where a SMILES comes first, the peptide text is derived from it. Bridges are numbered along the chain shown (N, C = ends). [ ]: non-standard residue; d: D form. The star is where a group is joined. Dab(CH2SO3H) = N[C@@H](CCNCS(=O)(=O)O)C(=O)O; X3 = CC[C@@H](C)CCCCC(=O)*; Dab = NCC[C@H](N)C(=O)O
On the % scale 0 is the no-effect control and ±100 the full control effect; potency means the concentration at half of the fitted maximal effect.

Turning to `COC(F)(F)C(Cl)Cl`, the figures for the activity, negative = cell killing in experiment [1] (setting [2]), in experiment [1] (setting [3]) and in experiment [1] (setting [4]) were -7.55%, -1.1% and -22%, respectively. Besides, the Potency entry in the experiment on astro is “inactive”.

Regarding `O=CCCCC=O`, the activity, negative = cell killing was -2.9% in experiment [1] (setting [2]), -3.77% in experiment [1] (setting [3]) and -3.46% in experiment [1] (setting [5]). In addition, in the experiment with astro, the Potency result is “inactive”.

Take `CCOC(=O)C1=C(C)NC(C)=C(C(=O)OCC)C1c1ccccc1C=CC(=O)OC(C)(C)C`: the activity, negative = cell killing in experiment [1] (setting [5]) was 2.25%. For the same molecule, the Potency in experiment [1] (tumour line A) is 2.24 µM (active); in experiment [1] (tumour line D), 12.6 µM (active); in the experiment with astro, 20 µM (active).

Consider `CC[N+](CC)(CC)CCC(O)(c1ccccc1)C1CCCCC1` (centres undefined), for which the activity, negative = cell killing in experiment [1] (setting [6]) was 3.9%; in experiment [1] (setting [7]) it was -4.74%; in experiment [1] (setting [8]), 0.449%. In the experiment with astro, the Potency result is “inactive”.

In the case of `COc1ccc(CCNC[C@H](O)c2ccc(O)cc2)cc1OC`, the figures for the activity, negative = cell killing in experiment [1] (setting [2]), in experiment [1] (setting [3]) and in experiment [1] (setting [5]) were -3.8%, -0.958% and -0.44%, respectively. Also, the Potency result with astro is “inactive”.

`CNc1cc(OC)c(C(=O)N[C@H]2CCN(Cc3ccccc3)[C@H]2C)cc1Cl`: in experiment [1] (setting [2]), the activity, negative = cell killing is -17.5%. For the same molecule, the Potency is 7.08 µM (active) in experiment [1] (tumour line A) and 20 µM (active) in experiment [1] (tumour line D). For the same molecule, the Potency result with astro was “inactive”.

On to `CCCCC(C)(O)C/C=C/[C@H]1[C@H](O)CC(=O)[C@@H]1CCCCCCC(=O)OC` (some centres undefined), for which the activity, negative = cell killing in experiment [1] (setting [2]) was -29.2%; in experiment [1] (setting [3]), -0.625%; in experiment [1] (setting [5]), 7.24%. Also, in the experiment on astro, the Potency entry was “inactive”.

Consider `CCC(=O)NCCC1CCc2ccc3c(c21)CCO3` (centres undefined), for which the activity, negative = cell killing was -16.2% in experiment [1] (setting [2]) and -14.5% in experiment [1] (setting [5]). Besides, the Potency in experiment [1] (tumour line A) was 11.2 µM (active). Also, the Potency entry with astro is “inactive”.

For `CC1(C)S[C@@H]2[C@H](NC(=O)C(C(=O)O)c3ccsc3)C(=O)N2[C@H]1C(=O)O` (some centres undefined), the activity, negative = cell killing in experiment [1] (setting [2]) was 5.71%; in experiment [1] (setting [3]), -0.709%; in experiment [1] (setting [4]) it was 0.915%; in experiment [1] (setting [5]), -15.8%. Further, the Potency result in the experiment on astro is “inactive”.

For `CC1=C(/C=C/C(C)=C/C=C/C(C)=C/C=C/C=C(C)/C=C/C=C(C)/C=C/C2=C(C)C(=O)CCC2(C)C)C(C)(C)CCC1=O`, the activity, negative = cell killing in experiment [1] (setting [2]) was -0.298%; in experiment [1] (setting [3]), 9.62%; in experiment [1] (setting [5]) it was -24.8%. In addition, in the experiment on astro, the Potency entry was “inactive”.

For `CCCC(=O)O[C@]1(C(=O)COC(C)=O)CC[C@H]2[C@@H]3C[C@H](F)C4=CC(=O)C=C[C@]4(C)[C@@]3(F)[C@@H](O)C[C@@]21C`, the activity, negative = cell killing in experiment [1] (setting [2]) was -13.7%; in experiment [1] (setting [3]), -22.5%; in experiment [1] (setting [4]) it was -29.1%; in experiment [1] (setting [5]), -14.3%. For the same molecule, in the experiment on astro, the Potency result was “inactive”.

With `Nc1nc(N)c2nc(CNc3ccc(C(=O)N[C@@H](CCC(=O)O)C(=O)O)cc3)cnc2n1`, the activity, negative = cell killing is -5.27% in experiment [1] (setting [2]), 12.1% in experiment [1] (setting [3]) and -19.6% in experiment [1] (setting [4]). In addition, in the experiment on astro, the Potency entry is “inactive”.

`C=CCSSSCC=C`: the activity, negative = cell killing in experiment [1] (setting [2]) is -7.75%; in experiment [1] (setting [3]) it was -21.3%; in experiment [1] (setting [4]) it was -14.2%; in experiment [1] (setting [5]) it was -8.17%. For the same molecule, in the experiment with astro, the Potency entry is “inactive”.

Take `CC1=CCC(C(C)(C)O)CC1` (centres undefined): the activity, negative = cell killing in experiment [1] (setting [2]) is -2.21%; in experiment [1] (setting [3]), -4.36%; in experiment [1] (setting [4]) it was -13.1%; in experiment [1] (setting [5]), -3.81%. The Potency entry in the experiment on astro is “inactive”.

For the molecule `CCOC(=O)O[C@]1(C(=O)COC(=O)CC)CC[C@H]2[C@@H]3CCC4=CC(=O)C=C[C@]4(C)[C@H]3[C@@H](O)C[C@@]21C`, the activity, negative = cell killing in experiment [1] (setting [6]) is 2.55%; in experiment [1] (setting [7]), -5.02%; in experiment [1] (setting [8]) it was -9.53%; in experiment [1] (at 21.3 µM (top of the series), tumour line A) it was -19.6%. Moreover, the Potency result with astro was “inactive”.

Turning to `CCCCCCCCCCCCCCCCCCOP(=O)([O-])OC1CC[N+](C)(C)CC1`, the activity, negative = cell killing was -12.3% in experiment [1] (setting [6]), -9.9% in experiment [1] (setting [7]) and -6.99% in experiment [1] (setting [8]). In addition, in the experiment with astro, the Potency entry is “inactive”.

For `Cc1cc(/C=C/c2ccc3cc(N(C)C)ccc3[n+]2C)c(C)n1-c1ccccc1`, the activity, negative = cell killing in experiment [1] (setting [6]) is -11.8%.

With `CCC(=O)OCC(=O)[C@@]1(OC(=O)CC)[C@H](C)C[C@H]2[C@H]3[C@H]([C@@H](O)C[C@@]21C)[C@@]1(C)C=CC(=O)C=C1C[C@H]3Cl`, the activity, negative = cell killing in experiment [1] (setting [6]) was -8.97%; in experiment [1] (setting [7]) it was -7.29%; in experiment [1] (setting [8]), -17.3%.

For `CC[C@@H](C)CCCCC(=O)N[C@@H](CCNCS(=O)(=O)O)C(=O)N[C@H](C(=O)N[C@@H](CCNCS(=O)(=O)O)C(=O)N[C@H]1CCNC(=O)[C@H]([C@@H](C)O)NC(=O)[C@H](CCNCS(=O)(=O)O)NC(=O)[C@H](CCNCS(=O)(=O)O)NC(=O)[C@H](CC(C)C)NC(=O)[C@@H](CC(C)C)NC(=O)[C@H](CCNCS(=O)(=O)O)NC1=O)[C@@H](C)O` (X3-[Dab(CH2SO3H)]T[Dab(CH2SO3H)][Dab][Dab(CH2SO3H)][dL]L[Dab(CH2SO3H)][Dab(CH2SO3H)]T; lactam 4-C), the activity, negative = cell killing in experiment [1] (setting [4]) was -16.2%.
